Reference: paper PMC5540273 (PLoS ONE, 2017)

Test system: CLK3
Details: concentration: 1 μM, replicates: in singlicate; n = 1
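Note: KINOMEscan kinase panel screen.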

Row | SMILES | %Inh [%]
1 | COc1cc2nccc(Nc3ccc(NC(=O)c4ccc(C)cc4)c(O)c3)c2cc1OC.Cl [GW440132] | 87
2 | Nc1ncnc2[nH]c(-c3ccccc3)nc12 [AH5015] | 0
3 | Cl.NC(=O)c1cccc(Nc2nccc(Nc3ccc(Oc4cccc(Cl)c4)c(Cl)c3)n2)c1 [GW659008] | 10
4 | COC(=O)c1c(-c2ccccc2)c2cc(OC)ccc2c(=O)n1Cc1ccccc1 | 0
5 | CN(C)CCN(C)C(=O)c1cc(-c2ccncc2)c(-c2ccc(Cl)c(O)c2)o1.Cl.Cl [SB-710397] | 9
6 | CS(=O)(=O)c1ccc(-c2c(-c3ncn[nH]3)sc(N3CCOCC3)c2C#N)cc1 | 0
7 | CC(=O)Nc1nc2cnc(Nc3cc(NC(=O)c4cccc(CCC#N)c4)ccc3C)nc2s1 | 0
8 | COc1ccc(Nc2nccc(NCCNC(=O)Nc3ccccc3F)n2)cc1 [GSK1379901] | 100
9 | CN1C(=O)C(Nc2ccc(Cl)c(C(=O)O)c2)=C(c2ccc(Cl)cc2)C1=O [SB-404290] | 25
10 | Cn1cncc1-c1ccc2ncnc(Nc3ccc(OCc4ccccc4)cc3)c2c1 [GW320571] | 100
11 | COc1cc2ncn(-c3cc(OCC4CCCO4)c(C(N)=O)s3)c2cc1OC (stereo not shown) [GSK204607] | 10
12 | COc1ccccc1-c1ccc2c(NC(=O)C3CC3)n[nH]c2n1 [SB-711239] | 0
13 | Cc1c(Cn2ccn3c(=O)cc(N4CCOCC4)nc23)cccc1C(F)(F)F [GSK2289044] | 20
14 | Cc1ccc(NC(=O)Nc2cccc(Cl)c2)cc1-c1ccc(C(=O)Nc2ccncc2)cc1 [GSK1398468] | 12
15 | Cl.Oc1ccc(-c2nc(-c3ccccc3)[nH]c2-c2ccncc2)cc1 [SB-428218] | 0
16 | C[C@@H]1CCCCN1c1cc(-c2ccc3c(N)n[nH]c3c2)nc(N)n1 [GSK2258759] | 0
17 | COC(=O)c1c(-c2ccccc2)c2cc(C(=O)O)ccc2c(=O)n1Cc1ccccc1 | 0
18 | Cc1cccc(-c2nc(Nc3ccc4[nH]ncc4c3)c3ccccc3n2)n1 [GW857175] | 4

Row | SMILES | %Inh [%]
19 | Nc1nc(-c2nccs2)c(-c2ccnc3ccccc23)s1 [GW693542] | 0
20 | Cc1c(O)cccc1Nc1ccnc2ccc(C(F)(F)F)cc12.Cl [GW466413] | 0
21 | O=C(Nc1ccc2c(c1)OCO2)NC1CCN(c2ccnc(Nc3ccc(F)cc3)n2)C1 (stereo not shown) [GSK1379724] | 0
22 | Cc1ccccc1-n1cnc2c(N)ncnc21 [SKF-97510] | 0
23 | Cc1ccc(C(=O)Nc2ccc(Nc3ccnc4cc(-c5ccccn5)ccc34)cc2O)cc1.Cl [GW440146] | 0
24 | COc1ccc(Nc2nccc(-c3cccc(NC(=O)c4cc5cc(F)ccc5[nH]4)c3)n2)cc1 [GSK1229782] | 12
25 | COc1cccc(-c2cc(-c3c[nH]nc3-c3ccccn3)ccn2)c1 [GW680338] | 0
26 | Cc1cccc(-c2nc(-c3ccc(S(C)(=O)=O)cc3)sc2-c2ccnc(NCCc3ccccc3)c2)c1 | 12
27 | Clc1cc(Cl)cc(Nc2ccnc(Nc3cc(Cl)cc(Cl)c3)n2)c1 [GSK175726] | 22
28 | O=C(Nc1n[nH]c2nc(-c3nccs3)c(Br)cc12)C1CC1 [SB-742251] | 11
29 | O=C(Nc1n[nH]c2cc(-c3cccc(F)c3F)ccc12)C1CC1 [SB-733894] | 0
30 | Cc1nnc(-c2ccc3occ(-c4ccc(S(C)=O)cc4)c3c2)[nH]1 (stereo not shown) | 0
31 | Cc1cccc(-c2nc(C)cc(Nc3ccncc3)n2)n1 [GSK257997] | 15
32 | NC(=O)c1nnc2ccccc2c1N | 1
33 | O=c1cc(N2CCOCC2)nc2n(Cc3cccc(Cl)c3Cl)ccn12 [GSK2286295] | 13
34 | CS(=O)(=O)c1ccc(-c2nc3n(c2-c2ccncc2)CCC3)cc1 [SKF-105942] | 0
35 | COc1ccc(C2=C(Nc3cccc(C(=O)O)c3)C(=O)NC2=O)cc1 [SB-390765] | 8

Test system: CLK4
Details: concentration: 1 μM, replicates: in singlicate; n = 1

Row | SMILES | %Inh [%]
36 | COc1cc2nccc(Nc3ccc(NC(=O)c4ccc(C)cc4)c(O)c3)c2cc1OC.Cl [GW440132] | 14
37 | Nc1ncnc2[nH]c(-c3ccccc3)nc12 [AH5015] | 71
38 | Cl.NC(=O)c1cccc(Nc2nccc(Nc3ccc(Oc4cccc(Cl)c4)c(Cl)c3)n2)c1 [GW659008] | 17
39 | COC(=O)c1c(-c2ccccc2)c2cc(OC)ccc2c(=O)n1Cc1ccccc1 | 5
40 | CN(C)CCN(C)C(=O)c1cc(-c2ccncc2)c(-c2ccc(Cl)c(O)c2)o1.Cl.Cl [SB-710397] | 25
41 | CS(=O)(=O)c1ccc(-c2c(-c3ncn[nH]3)sc(N3CCOCC3)c2C#N)cc1 | 0
42 | CC(=O)Nc1nc2cnc(Nc3cc(NC(=O)c4cccc(CCC#N)c4)ccc3C)nc2s1 | 12
43 | COc1ccc(Nc2nccc(NCCNC(=O)Nc3ccccc3F)n2)cc1 [GSK1379901] | 29
44 | CN1C(=O)C(Nc2ccc(Cl)c(C(=O)O)c2)=C(c2ccc(Cl)cc2)C1=O [SB-404290] | 2
45 | Cn1cncc1-c1ccc2ncnc(Nc3ccc(OCc4ccccc4)cc3)c2c1 [GW320571] | 32
46 | COc1cc2ncn(-c3cc(OCC4CCCO4)c(C(N)=O)s3)c2cc1OC (stereo not shown) [GSK204607] | 18
47 | COc1ccccc1-c1ccc2c(NC(=O)C3CC3)n[nH]c2n1 [SB-711239] | 33
48 | Cc1c(Cn2ccn3c(=O)cc(N4CCOCC4)nc23)cccc1C(F)(F)F [GSK2289044] | 33
49 | Cc1ccc(NC(=O)Nc2cccc(Cl)c2)cc1-c1ccc(C(=O)Nc2ccncc2)cc1 [GSK1398468] | 5
50 | Cl.Oc1ccc(-c2nc(-c3ccccc3)[nH]c2-c2ccncc2)cc1 [SB-428218] | 0
51 | C[C@@H]1CCCCN1c1cc(-c2ccc3c(N)n[nH]c3c2)nc(N)n1 [GSK2258759] | 13
52 | COC(=O)c1c(-c2ccccc2)c2cc(C(=O)O)ccc2c(=O)n1Cc1ccccc1 | 0
53 | Cc1cccc(-c2nc(Nc3ccc4[nH]ncc4c3)c3ccccc3n2)n1 [GW857175] | 12

Row | SMILES | %Inh [%]
54 | Nc1nc(-c2nccs2)c(-c2ccnc3ccccc23)s1 [GW693542] | 16
55 | Cc1c(O)cccc1Nc1ccnc2ccc(C(F)(F)F)cc12.Cl [GW466413] | 38
56 | O=C(Nc1ccc2c(c1)OCO2)NC1CCN(c2ccnc(Nc3ccc(F)cc3)n2)C1 (stereo not shown) [GSK1379724] | 6
57 | Cc1ccccc1-n1cnc2c(N)ncnc21 [SKF-97510] | 0
58 | Cc1ccc(C(=O)Nc2ccc(Nc3ccnc4cc(-c5ccccn5)ccc34)cc2O)cc1.Cl [GW440146] | 23
59 | COc1ccc(Nc2nccc(-c3cccc(NC(=O)c4cc5cc(F)ccc5[nH]4)c3)n2)cc1 [GSK1229782] | 28
60 | COc1cccc(-c2cc(-c3c[nH]nc3-c3ccccn3)ccn2)c1 [GW680338] | 28
61 | Cc1cccc(-c2nc(-c3ccc(S(C)(=O)=O)cc3)sc2-c2ccnc(NCCc3ccccc3)c2)c1 | 1
62 | Clc1cc(Cl)cc(Nc2ccnc(Nc3cc(Cl)cc(Cl)c3)n2)c1 [GSK175726] | 38
63 | O=C(Nc1n[nH]c2nc(-c3nccs3)c(Br)cc12)C1CC1 [SB-742251] | 0
64 | O=C(Nc1n[nH]c2cc(-c3cccc(F)c3F)ccc12)C1CC1 [SB-733894] | 0
65 | Cc1nnc(-c2ccc3occ(-c4ccc(S(C)=O)cc4)c3c2)[nH]1 (stereo not shown) | 29
66 | Cc1cccc(-c2nc(C)cc(Nc3ccncc3)n2)n1 [GSK257997] | 9
67 | NC(=O)c1nnc2ccccc2c1N | 1
68 | O=c1cc(N2CCOCC2)nc2n(Cc3cccc(Cl)c3Cl)ccn12 [GSK2286295] | 51
69 | CS(=O)(=O)c1ccc(-c2nc3n(c2-c2ccncc2)CCC3)cc1 [SKF-105942] | 0
70 | COc1ccc(C2=C(Nc3cccc(C(=O)O)c3)C(=O)NC2=O)cc1 [SB-390765] | 4
